The values that follow come from PubChem BioAssay AID2149 (The Scripps Research Institute Molecular Screening Center, 2009).

As a reminder, the inhibition is the percentage by which the read-out fell short of the control.

Molecules are shown by their SMILES. The campaign covered roughly 2,400 compounds. About 1,800 (75%) were called active. The set was probably picked from earlier hits. The list is a sample of the results. A number with no mark means an inactive call.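 Rule for the calls: active = inhibition above the primary screen limit, the mean inhibition of all tested compounds plus 3 SD (cut at about 25% in these data); inactive = the rest.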

The test system of the experiment is tRNA 2'-phosphotransferase TPT1 [Candida albicans SC5314]. Description: tRNA 2'-phosphotransferase enzyme inhibition – biochemical, fluorescence polarization, triplicate, confirmation (AID 2149). As to conditions: recombinant caTPT1, fluorescence polarization, RNase T1 coupled; at 5 µM; hits give high values. A general note: Polarisation of emitted light reports the rotation of a fluorescent probe.
For `O=C1CC(=O)N(Cc2ccccc2)C(=O)N1CCCCCCN1C(=O)CC(=O)N(Cc2ccccc2)C1=O`, the inhibition is 25.7% (active).

Turning to `O=C1NC(=O)N(Cc2ccco2)C(=O)/C1=C\c1cccn1CCOc1ccccc1`, the inhibition is 6.57%. The same measure for `CCCCC(=O)N/N=C/c1c(O)n(CC)c(=S)n(CC)c1=O`: 98.8% (active); for `O=C1NC(=O)N(Cc2ccco2)C(=O)/C1=C\c1ccc(-c2ccc(F)cc2)o1`: 11.4%; for `CC(C)n1c(=O)c(C=Nc2ccc(Br)cc2)c(O)n(Cc2ccco2)c1=O`: 17.1%. The same measure for `COc1ccc(N2C(=O)/C(=C/c3ccco3)C(=O)NC2=S)cc1`: 27.9% (active); for `COc1ccccc1N=Nc1c(O)[nH]c(=S)[nH]c1=O`: 64.9% (active); for `CCN1C(=O)C(=Cc2c(C)n(CC(=O)NCC3CCCO3)c3ccccc23)C(=O)N(CC)C1=S` (centres undefined): 18.6%. For the compound `CC/C(=N\NC(=O)c1ccccc1O)c1c(O)n(Cc2ccccc2)c(=O)[nH]c1=O`, the inhibition was 21.9%.
